# Source: PubChem BioAssay (National Center for Advancing Translational Sciences (NCATS))
# Rows were chosen to be rich in hits. Some 12% of all compounds tested hit in one or more screens of this group.
# HP1b binding inh – inhibitors of HP1-beta chromodomain binding to methylated histone tails; AID 540317; actives 0.56% (n = 390,000); P83916; AlphaScreen HP1-beta / biotin-H3K9me3 peptide binding; Potency, µM (titrated, usually from 114 µM), inactives show at the highest dose activity change, negative = inhibition, usual class: inhibitors; further: nearly all actives have a fitted effect of over 70% in size
# Target sequence (P83916 whole entry, looked up): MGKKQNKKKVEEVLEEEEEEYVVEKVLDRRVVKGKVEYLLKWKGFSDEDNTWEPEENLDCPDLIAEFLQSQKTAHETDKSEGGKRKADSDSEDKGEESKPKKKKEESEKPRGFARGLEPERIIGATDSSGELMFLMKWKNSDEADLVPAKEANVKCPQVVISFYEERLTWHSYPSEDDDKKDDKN
#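 HP1-beta protein (50 nM final) preincubated 30 min at room temperature with biotinylated H3(1-18)K9me3 peptide (50 nM) in PBS pH 7.4, 0.01% Tween-20, then compound added for 30 min. AlphaScreen streptavidin donor/nickel chelate acceptor beads (10 ug/mL final), 30 min dark, luminescence read.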
# G9a inh – blocks human histone lysine methyltransferase G9a; G9a H3K9 monomethylation, AlphaScreen, 2 h; AID 504332; actives 8.8% (n = 350,000); Potency, µM (highest dose often 102 µM), without a hit: at the highest dose activity, negative = inhibition, usual class: inhibitors; further: on the % scale 0 is the no-effect control and ±100 the full control effect; nearly all actives have a fitted effect of over 75% in size
# Target sequence (Q96KQ7 913-1193 limits assumed): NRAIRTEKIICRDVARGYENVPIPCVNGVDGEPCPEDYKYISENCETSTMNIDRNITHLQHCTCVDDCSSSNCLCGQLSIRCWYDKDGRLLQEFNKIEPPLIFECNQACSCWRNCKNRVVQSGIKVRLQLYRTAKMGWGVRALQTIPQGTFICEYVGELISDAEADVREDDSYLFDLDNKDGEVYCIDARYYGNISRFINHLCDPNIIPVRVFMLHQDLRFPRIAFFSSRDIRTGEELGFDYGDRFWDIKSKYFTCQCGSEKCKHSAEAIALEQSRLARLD
#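 Step 1: enzyme (final 20 nM) with compound, 15 min RT. Step 2: substrate peptide 500 nM and SAM 20 uM, 2 h RT. Step 3: anti-H3K9me1 antibody and AlphaScreen beads, 10 min, then plate read.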
# Sfp PPTase inh – blocks B. subtilis Sfp PPTase activity. Q9F4F7. Biochemical Sfp PPTase activity, qHTS. Potency, µM, without a hit: largest response in the series, negative = inhibition, most hits filed as inhibitors. actives 3.5% (n = 310,000). AID 1490;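 further: the enzyme is Sfp with the accession as filed and its product quenches rhodamine fluorescence; 0% = enzyme reaction without inhibitor and -100% = no enzyme wells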
#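 Fluorescence-quenching assay: 15 nM Sfp-PPTase preincubated 15 min at room temperature with compound, then 5 uM rhodamine-CoA and 12.5 uM BHQ-2-labelled YbbR peptide added. Fluorescence (ex 525/em 598 nm) read at start and after 30 min; difference gives rate.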
# BAZ2B block – BAZ2B (human) inhibition. AlphaScreen BAZ2B-H3K14Ac peptide displacement. actives 4.4% (n = 360,000). Q9UIF8. Potency, µM (series often up to 114 µM), for the others: top-dose activity change, negative = inhibition, hits mostly inhibitors; further: on the % scale 0 is the no-effect control and ±100 the full control effect; nearly all actives have a fitted effect of over 60% in size
#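 AlphaScreen displacement of biotin-H3(5-23)K14Ac peptide (50 nM final) from BAZ2B (50 nM final) in PBS pH 7.4, 0.01% Tween-20; complex preformed 30 min RT, then compounds (top 110 uM) 30 min RT, beads 20 min dark.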
# JMJD2A Tudor inh – inhibitors of human JMJD2A Tudor domain; O75164; AlphaScreen JMJD2A-Tudor / H3K4me3 peptide binding; Potency, µM (titrated, usually from 114 µM), for inactives: top-dose activity change, negative = inhibition, actives largely listed as inhibitors; actives 4.4% (n = 390,000); further: on the % scale 0 is the no-effect control and ±100 the full control effect; nearly all actives have a fitted effect of over 50% in size
# Starred values were filed as active, the others as inactive; ? = inconclusive; . = no result shown; ! = not confirmed by another sample; [ ] = dose if it differs, or a comment. The call rests on the fitted dose curve; in most records, active means well fitted curve in the direction sought with a large enough effect; inconclusive means small, poorly fitted or top-dose-only effect, or another doubt; inactive means no such curve, though single readings can be large; an effect the other way counts as inactive or inconclusive. Potency means the concentration at half of the fitted maximal effect.
SMILES,HP1b binding inh,G9a inh,Sfp PPTase inh,BAZ2B block,JMJD2A Tudor inh
O=C(O)CCC(=O)NNC(=O)COc1cccc(Cl)c1,13%[57 µM],-27%,6%,-5%,-11%
Cn1c(CC(=O)Nc2ccccc2Cl)nnc1SCC(=O)NC1CCCCC1,34%,7%[59 µM],2%,8%,-11%
C[C@@H](c1ccccc1)N1C(=O)[C@H]2[C@@H]3[C@H](O)[C@H](O)CC(=O)[C@H]3CC[C@H]2C1=O,.,.,25%,.,.
O=C(c1ccc(N2CCOCC2)nc1)N1CCCCC1,30%,-4%[59 µM],19%,-3%,-11%
Cn1c(SCC(=O)O)nnc1-c1ccc(NC(=O)c2ccc(Cl)c(Cl)c2)cc1,24%,50µM*,12%,-1%,-8%
COc1cccc(/C=C/C(=O)NCc2cn3cc(Cl)ccc3n2)c1,28%,-4%,18%,-12%,-14%
CC(=O)N1CCN(C(=S)NCc2ccccc2)CC1,16%,-4%[59 µM],-19%,12%,-11%
COc1ccc(Cl)cc1NC(=O)NC(C)c1ccncc1 (configuration not stated),19%,10%[59 µM],7%,2%,-9%
CCOc1cc(CNCc2ccc(C(=O)O)cc2)ccc1OC,61%,.,-13%,-36%,2%[11.4 µM]
CC(C(=O)Nc1ccc2c(c1)OCO2)N(C)CC(=O)Nc1ccc(Cl)cc1 (configuration not stated),?,.,.,.,2.2µM*
O=C(O)c1ccccc1N=Nc1c(O)[nH]c2ccc([N+](=O)[O-])cc12,71µM*,25µM*,-16%,50µM*,?
CCOC(=O)CN1C2=NCCN2c2ccccc21,27%,-9%[59 µM],-81%,-4%,-4%
CCCCCOc1ccc(N2C(=O)CC(N(O)c3ccccc3)C2=O)cc1 (configuration not stated),18%,50µM*,-4%,-2%,-19%
COc1ccc(C(=O)/C=C/C(=O)N(CC(=O)NC2CCCCC2)Cc2ccccc2)c(O)c1,33%,.,1.8µM*,?,-17%
CC(=O)c1c(O)cc(O)c(C(C)=O)c1O,37%,-22%[59 µM],14%,-5%,-7%
Cc1cc(C)nc(-n2nc(C)cc2NC(=O)c2cccc(S(=O)(=O)N3CCCCC3)c2)n1,.,8.9µM*,4%,-3%,.
CCOc1ccc(NC(=O)NCC2CCN(Cc3ccc(F)cc3)CC2)cc1,7%,-9%,2%,-8%,-23%
CCCCNC(=S)NCc1ccc2[nH]c3c(c2c1)CCCC3,?,?,-5%,.,40µM*
Cc1ccc(N(C)S(=O)(=O)c2ccc3[nH]cc(C(=O)NCCCN4CCOCC4)c(=O)c3c2)cc1C,4%,-24%,4%,-27%,?
COc1ccc(CCNC(=O)CSCc2nc(-c3cccc(C)c3)oc2C)cc1OC,7%,?,.,-26%,-25%
CC(C)OCCCNC(=O)c1sc(=S)n(C)c1N,?,14µM*,50µM*,-1%,-35%
Cc1cc(Cl)ccc1NNC(=O)CCc1ccccc1,17%,28µM*,6%,-17%,-13%
COc1ccc2cc(C(c3nnnn3CCc3ccccc3)N3CCCC(C)C3)c(=O)[nH]c2c1 (configuration not stated),41%,45µM*,-19%,4%,?
CC(=O)n1nc(-c2ccccc2)nc1NCc1ccc(F)cc1,118%,-12%[2.33 µM],-15%,32%,29%
O=C(C1CCCN(S(=O)(=O)c2cccc3cccnc23)C1)N1CCc2ccccc21 (configuration not stated),46%,45µM*,-6%,1%,-23%
SMILES,HP1b binding inh,G9a inh,Sfp PPTase inh,BAZ2B block,JMJD2A Tudor inh
COc1ccc(OC)c(N(CC(=O)NC2CC3CCC2C3)S(=O)(=O)c2ccccc2)c1 (configuration not stated),8%,-5%,12%,-30%,-19%
COc1cc(/C=C2\SC(c3ccccc3)=NC2=O)cc(Cl)c1O,13µM*,-157%[59 µM],7.9µM*,35µM*,6.3µM*
Cc1c(C(=O)N(C)Cc2ccccc2)sc2nc(-c3ccc(F)cc3)cn12,18%[57 µM],-3%[59 µM],.,-27%,-22%
O=c1c([N+](=O)[O-])c(O)c2ccccc2n1Cc1ccccc1,18%,28µM*,?,-17%,-28%
CC(C)(C)[C@@H]1COC(=O)[C@H](Cc2ccc(F)cc2)C/C=C\C[C@@H](CC(=O)N(CCO)Cc2ccccc2)C(=O)N1,23%,.,.,.,-21%
CCOC(=O)N1CCN(C(=O)Nc2ccccc2Cl)CC1,19%,3%[59 µM],5%,-2%,-17%
CC(=O)N1CCc2cc(C(=O)CN3CCN(c4ccccc4F)CC3)ccc21,36%,14µM*,50µM*,-34%,-20%
Cn1c(=O)c2[nH]c(N=Nc3ccc(N)cc3N)nc2n(C)c1=O,13%,.,?,?,-20%
Cc1c(C(=O)NN)nn(-c2ccc(F)cc2)c(=O)c1C#N,43%,-18%,6%,0%,-11%
Cc1ccc(OCC(=O)Nc2nnc(S(=O)(=O)N3CCc4ccccc43)s2)cc1,26%,-4%[59 µM],.,-24%,-8%
CCCCN(C)CCCNC(=O)CN1C(=O)COc2ccc(S(=O)(=O)N3CCC(C)CC3)cc21,40%,-7%[59 µM],.,3%,3%
CCOC(=O)c1ccc(NC(=S)N(CCN2CCCCCC2)Cc2ccco2)cc1,7%,32µM*,-24%,-17%,?
CC(C)c1ccccc1-n1c(-c2cccnc2)n[nH]c1=S,31%,-36%[12.7 µM],-12%,-20%,10µM*
O=C(CSc1ccc(Cl)cc1)Nc1nnc(-c2cccc([N+](=O)[O-])c2)s1,56%,40µM*,-21%,-8%,-10%
CN1CCN(C2=NC(=O)/C(=C/c3ccccc3OS(=O)(=O)c3ccccc3)S2)CC1,-1%,45µM*,20µM*,-14%,-13%
CN(C)c1ccc(S(=O)(=O)NCC(=O)NCCOc2ccccc2F)cc1[N+](=O)[O-],-13%,50µM*,.,-33%,-31%
